From PubChem BioAssay
SKN-1 inh = suppressors of acrylamide-induced Pgst-4::GFP reporter in worms, primary screen, SKN-1 inhibitor project, whole organism, uHTS, GFP/RFP fluorescence ratio, strain VP596 | C. elegans VP596 Pgst-4::GFP/RFP ratio, 24 h | inhibition, % at 21.8 µM | AID 624304, 2012 | 360,000 tested, 0.49% active;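 active = interference check ratio from 0.5 to 1.5 plus GFP to RFP signal ratio inhibition reaching or exceeding a fixed threshold, cut at about 30% in these data, passing the limit was not always enough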
PG9 Ab binder = binders of HIV-1 gp120 antibody PG9, primary screen, biochemical, TR-FRET; HIV-1 gp120 / PG9 antibody interaction; TR-FRET gp120-PG9 antibody binding; inhibition, % at 6.7 µM; 360,000 tested, 0.43% active; AID 624416, 2012; in the data active = inhibition above about 8.5%
NR1D1 modulator = modulators of Rev-erb alpha DNA binding, primary screen, biochemical, FITC-DNA, fluorescence polarization, uHTS; Nuclear receptor subfamily 1 group D member 1 (Homo sapiens), P20393; 370,000 tested, 0.79% active; Rev-erbα–FITC-DNA binding, 90 min; AID 1259318, 2017; activity, % at 10 µM;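 active = activity above about 14%, limit read from the data; passing the limit was not always enough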
Target sequence (P20393 whole entry, looked up): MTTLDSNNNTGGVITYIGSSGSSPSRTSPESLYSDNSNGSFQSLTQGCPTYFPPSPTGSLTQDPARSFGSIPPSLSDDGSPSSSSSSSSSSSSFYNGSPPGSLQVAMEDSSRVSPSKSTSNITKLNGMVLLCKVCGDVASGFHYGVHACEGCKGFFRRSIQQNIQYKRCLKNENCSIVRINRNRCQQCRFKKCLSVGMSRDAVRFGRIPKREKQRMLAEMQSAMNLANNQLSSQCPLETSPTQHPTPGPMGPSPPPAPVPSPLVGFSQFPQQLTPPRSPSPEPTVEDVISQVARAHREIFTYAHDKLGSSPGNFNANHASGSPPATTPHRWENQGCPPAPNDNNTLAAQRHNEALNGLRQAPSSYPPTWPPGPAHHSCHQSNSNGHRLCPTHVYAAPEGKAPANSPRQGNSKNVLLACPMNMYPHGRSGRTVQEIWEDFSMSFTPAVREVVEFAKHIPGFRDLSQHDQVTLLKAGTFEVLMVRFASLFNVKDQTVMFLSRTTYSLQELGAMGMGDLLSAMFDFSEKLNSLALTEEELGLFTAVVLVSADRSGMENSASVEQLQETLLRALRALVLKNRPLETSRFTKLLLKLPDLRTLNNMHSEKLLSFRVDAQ
RAM inhibit = inhibitors of the yeast RAM network, primary screen, dse1pr::URA3 reporter, 5-FOA selection | S. cerevisiae dse1pr::URA3 reporter, 5-FOA growth OD615, 2 d; analog-sensitive cbk1-as2 kinase mutant strain | 190,000 tested, 1.8% active | inhibition, % at 50 µM | AID 868, 2007;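 active = inhibition above a set limit, 3 SD over mean compound inhibition, cut at about 8.4% in these data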;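 also: inhibition rescues growth on 5-FOA so higher OD means more RAM inhibition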
EP2 mod = EP2 receptor modulators, cAMP readout, primary screen, cell-based, HTRF cAMP, PGE2 stimulation; 260,000 tested, 0.83% active; induction, % at 25 µM; AID 940, 2007; Prostaglandin E2 receptor EP2 subtype (Homo sapiens), P43116; EP2-expressing cells, cAMP HTRF FRET, PGE2 co-stimulation;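 active = compounds whose cAMP rise, as percent of the full-agonist control response, exceeds 60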;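 also: rat C6 glioma line stably carrying human EP2 under a CMV promoter; the protocol text gives 20 µM as final concentration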
EP2 antag = human EP2 receptor antagonists, primary screen, TR-FRET cAMP, C6 glioma cells | AID 1422, 2008 | inhibition, % at 25 µM | Prostaglandin E2 receptor EP2 subtype (Homo sapiens), P43116 | C6 glioma cells expressing human EP2; cells stimulated with saturating PGE2 | 260,000 tested, 0.52% active;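 active = percent inhibition above 40 after rounding to a whole number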;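 also: rat C6 glioma host cells with rolipram phosphodiesterase inhibitor present; the protocol text gives 20 µM as final concentration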
RAM 5-FOA = 5-FOA growth of efflux-deficient control yeast, dose response, counter-screen for RAM network inhibitor project, S. cerevisiae, OD615; S. cerevisiae efflux-deficient reporter strain, 5-FOA growth OD615, 2 days; shares compounds with RAM inhibit; max inhibition, %; 1,200 tested, under 10 active; call rule not given here
Numbers stand for hits. An excerpt weighted towards active compounds, which were near 2.9% of everything screened.

Screening Cn1c(=O)c2ncn(CC(=O)Nc3ccc4c5c(cccc35)CC4)c2n(C)c1=O returned SKN-1 inh 42, PG9 Ab binder inactive, RAM inhibit inactive, EP2 mod inactive and EP2 antag inactive.
For CCCn1c2c(c(O)c(C(=O)Nc3ccccc3)c1=O)CCCC2 the results were SKN-1 inh inactive, PG9 Ab binder inactive, NR1D1 modulator inactive, RAM inhibit 12, EP2 mod inactive and RAM 5-FOA inactive.
Cc1cccc(CC2S/C(=N/N=C/c3ccco3)N(c3ccccc3)C2=O)c1 (stereo not drawn) was read as SKN-1 inh inactive, PG9 Ab binder inactive, NR1D1 modulator inactive, RAM inhibit 11, EP2 mod inactive and EP2 antag inactive.
`CC(=O)N(Cc1ccc2c(c1)OCO2)Cc1cc2ccc(C)c(C)c2[nH]c1=O` gave EP2 mod inactive and EP2 antag inactive.
For CCOc1ccc(-c2nc(-c3ccncc3)no2)cc1OCC the results were SKN-1 inh inactive, PG9 Ab binder inactive, NR1D1 modulator inactive, RAM inhibit inactive, EP2 mod inactive and EP2 antag inactive.
For CCCCc1ccc(-c2csc(/C(C#N)=C\c3ccc(C)o3)n2)cc1 the results were SKN-1 inh inactive, PG9 Ab binder inactive, NR1D1 modulator inactive, RAM inhibit 14, EP2 mod inactive, EP2 antag inactive and RAM 5-FOA inactive.
`Cc1cccc(-n2c(SCC(=O)N3CC(=O)Nc4ccccc43)nc3ccccc3c2=O)c1` gave SKN-1 inh inactive, PG9 Ab binder inactive, NR1D1 modulator inactive, RAM inhibit inactive, EP2 mod inactive and EP2 antag inactive.
`Cn1c(SCc2nc(-c3ccc(Cl)cc3)no2)nnc1-c1ccccc1` gave SKN-1 inh inactive, PG9 Ab binder inactive, NR1D1 modulator inactive, RAM inhibit inactive, EP2 mod inactive and EP2 antag inactive.
Cc1ccn(S(=O)(=O)c2ccc(F)c(C)c2)n1 was read as EP2 mod inactive and EP2 antag inactive.
For CC(C)Cn1c(N)c(-c2nc(C(C)C)c(C(=O)c3ccccc3F)s2)c(=O)n(C)c1=O the results were RAM inhibit 11.7, EP2 mod inactive, EP2 antag inactive and RAM 5-FOA inactive.
`CCN(CC)S(=O)(=O)c1cccc(-c2nnc(SCCCC(=O)c3ccc(F)cc3)o2)c1` gave SKN-1 inh inactive, PG9 Ab binder inactive, NR1D1 modulator inactive, RAM inhibit 13.1, EP2 mod inactive, EP2 antag inactive and RAM 5-FOA inactive.
Screening COc1ccccc1-c1cc(C(F)(F)F)nc(N2CCN(c3ccccc3)CC2)n1 returned SKN-1 inh inactive, PG9 Ab binder inactive, NR1D1 modulator inactive, RAM inhibit 13, EP2 mod inactive, EP2 antag inactive and RAM 5-FOA inactive.
`CC(C)c1ccc(/C=C(\c2nc3ccccc3[nH]2)S(=O)(=O)c2ccccc2)cc1` gave SKN-1 inh inactive, PG9 Ab binder inactive, NR1D1 modulator inactive, RAM inhibit 19, EP2 mod inactive, EP2 antag inactive and RAM 5-FOA inactive.
For Cc1ccc(S(=O)(=O)N(CCC(=O)Nc2ccc(OC(F)(F)F)cc2)c2ccccc2)cc1 the results were SKN-1 inh inactive, PG9 Ab binder inactive, NR1D1 modulator inactive, RAM inhibit 16, EP2 mod inactive, EP2 antag inactive and RAM 5-FOA inactive.
Screening CC1Cc2ccccc2N1C(=O)CSc1ncnc2c1sc1nc3ccccc3cc12 (stereo not drawn) returned EP2 mod inactive and EP2 antag inactive.
For O=C(COC(=O)c1cc(-c2ccc(Cl)s2)nc2ccccc12)NCc1ccco1 the results were SKN-1 inh inactive, PG9 Ab binder inactive, NR1D1 modulator inactive, RAM inhibit 12, EP2 mod inactive, EP2 antag inactive and RAM 5-FOA inactive.
Screening Oc1ccc(Cl)cc1C=Nc1ccccc1Br returned SKN-1 inh inactive, PG9 Ab binder inactive, NR1D1 modulator inactive, RAM inhibit inactive, EP2 mod inactive and EP2 antag inactive.
`COc1cccc(-n2c(SCC(=O)NCCc3ccccc3)nnc2-c2cccnc2)c1` gave EP2 mod inactive and EP2 antag inactive.
For CCOc1ccccc1N1C(=O)NC(=O)/C(=C/c2cc(OC)c(OC)cc2OC)C1=O the results were EP2 mod inactive and EP2 antag inactive.
COCCN1C(=O)C(=O)/C(=C(\O)c2ccc(C)cc2)C1c1cc(OC)c(OC)c(OC)c1 (stereo not drawn) was read as EP2 mod inactive and EP2 antag inactive.
O=C(Nc1cc(-c2ccccc2)[nH]n1)c1ccccc1 was read as SKN-1 inh 37, PG9 Ab binder inactive, NR1D1 modulator inactive, EP2 mod inactive and EP2 antag inactive.
Screening CCOc1ccc(-c2nn(-c3ccccc3)cc2/C=C2\SC(=S)N(Cc3ccco3)C2=O)cc1 returned SKN-1 inh inactive, PG9 Ab binder inactive, NR1D1 modulator inactive, RAM inhibit 12, EP2 mod inactive, EP2 antag inactive and RAM 5-FOA inactive.
CN(C1CCCCC1)S(=O)(=O)c1ccc(-n2cnnn2)cc1 was read as SKN-1 inh inactive, PG9 Ab binder inactive, NR1D1 modulator inactive, RAM inhibit inactive, EP2 mod inactive and EP2 antag inactive.
COc1ccc(Nc2nc(N)c([N+](=O)[O-])c(NCc3ccccc3)n2)cc1 was read as SKN-1 inh inactive, PG9 Ab binder inactive, NR1D1 modulator inactive, EP2 mod inactive and EP2 antag inactive.
For CCN(CC)S(=O)(=O)c1ccc(NCC2COc3ccccc3O2)c([N+](=O)[O-])c1 (stereo not drawn) the results were SKN-1 inh inactive, PG9 Ab binder inactive, NR1D1 modulator inactive, RAM inhibit 17, EP2 mod inactive, EP2 antag inactive and RAM 5-FOA inactive.
`CCOC(=O)c1cnn(-c2nc(-c3ccc(C)cc3)cs2)c1C(F)(F)F` gave SKN-1 inh inactive, PG9 Ab binder inactive, NR1D1 modulator inactive, RAM inhibit 12, EP2 mod inactive, EP2 antag inactive and RAM 5-FOA inactive.
For CCc1nc(SCC(=O)N2CC(=O)Nc3ccccc32)c2c(C)c(C)sc2n1 the results were SKN-1 inh inactive, PG9 Ab binder inactive, NR1D1 modulator inactive, RAM inhibit inactive, EP2 mod inactive and EP2 antag inactive.
